HSP90 inh = HSP90 refolding inhibition in rabbit reticulocyte lysate; luciferase refolding luminescence, 3 h; inhibition, % at 5.6 µM; 290,000 compounds, 0.91% hits;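 active = inhibition above the screen-wide mean plus 3 SD, computed separately per campaign, cut at about 16% in these data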;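 also: 0% = DMSO wells and 100% = 60 µM geldanamycin wells; inhibitors lower the luminescence because luciferase stays unfolded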
HSF-1 act = increases HSF-1 driven luciferase reporter signal; activation, % at 9 µM; 300,000 compounds, 1.7% hits; NIH3T3-HGL HSF-1 luciferase reporter, MG132, 8 h; 100% = twice DMSO control signal;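 active = mean replicate activation of at least 50% with a set share of replicates each reaching 50%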;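 also: 0% = median of the neutral control wells and 100% = twice that signal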
TWEAK Fn14 block = inhibitors of TWEAK-Fn14 interaction signaling. TWEAK-stimulated Fn14 reporter cells, luciferase luminescence, 8 h. inhibition, % at 10 µM. 360,000 compounds, 2% hits. AID 1159606; in the data active = inhibition above about 50%
HSF1 inhib = HSF1 inhibition; NIH3T3-HGL HSE-luciferase, MG132-induced, luminescence 8 h; hits give low values; activity change, negative = inhibition, % at 7.5 µM (by protocol); 300,000 compounds, 0.77% hits; AID 2098;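 active = more than half of replicate wells show activity change below -50%, luminescence cut by over half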;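 also: luciferase reports HSF-1 transcriptional activity via heat shock element; 0% = median of DMSO wells and -100% = zero luminescence signal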
LMP1 NFkB inh = Epstein-Barr LMP1 NF-kappaB reporter inhibition; inhibition, % at 12.5 µM; 350,000 compounds, 0.69% hits; LMP1-induced NF-kappaB luciferase reporter cells, luminescence; in the data active = inhibition above about 41%;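 also: 0% = neutral control wells and 100% = reference inhibitor control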
TROY signal inh = inhibitors of TROY-dependent NF-kB signaling | 360,000 compounds, 0.98% hits | inhibition, % at 10 µM | Q293 LMP1-TROYcd NF-kB luciferase reporter, 4 h;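 active = compounds whose plate-normalised and pattern-corrected inhibition of the luciferase reporter signal at the single screening dose is 50% or more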
Numbers without * were called inactive; ? = inconclusive; / = not tested or not shown. In the library only some 4.7% were active in any assay of this set; here they are far more common.

SMILES	HSP90 inh	HSF-1 act	TWEAK Fn14 block	HSF1 inhib	LMP1 NFkB inh	TROY signal inh
CCNC(=O)C1(C)CCN(C(=O)c2ccc3snnc3c2)C1 (stereo not given)	/	/	-21.5	/	/	-15.2
O=C(CCNS(=O)(=O)c1ccc(Br)cc1)Nc1cccc(F)c1	-4.6	12.9	99.2*	7.2	-8.5	4.4
CCCNC(=O)C1(C)CCN(C(=O)COCc2ccccc2)C1 (stereo not given)	/	/	-0.6	/	/	-0.1
Cc1cc(NC(=O)c2ccc([N+](=O)[O-])o2)ccc1NC(=O)c1ccco1	7.2	72.3*	-2.1	69.4	-26.6	-13.0
COc1nc(C)ccc1-c1noc(-c2cccs2)n1	4.3	61.7*	1.4	21.5	-19.6	-62.8
CCN(CCNC(=O)CN1CCN(Cc2ccc(Cl)cc2)C1=O)c1ccccc1	-1.5	69.7*	5.9	48.6	13.3	11.4
COc1cc(-c2ccc3sc(-c4ccsc4)c(C#CCO)c3c2)cc(OC)c1OC	/	/	60.5*	/	22.9	42.2
COC(=O)C1=C(C)N(c2ccc(Cl)cc2)/C(=C/c2cccs2)C1=O	6.9	-7.5	-4.1	2.8	-13.8	-0.7
Cc1ccc(S(=O)(=O)N2CCN(C(=O)COC(=O)CCOc3ccccc3C)CC2)c(C)c1	/	/	-22.9	/	-5.8	9.6
Cc1cccc(NC(=O)CN2C(=O)N/C(=C/c3cc(C)n(C(C)C)c3C)C2=O)c1	4.6	-66.3	-6.6	-57.3*	2.5	5.7
Cc1snc(S(=O)(=O)/C(C#N)=N/Nc2ccc(C(F)(F)F)cc2)c1C#N	-3.3	42.5	-16.4	4.9	-3.7	51.6*
CCOc1ccc(NC(=O)C2CC(=O)N3CCCN=C3S2)cc1 (stereo not given)	2.7	53.9*	-3.9	22.3	7.1	-10.1
O=C1NC[C@H](CCCCN2C[C@H](Cc3ccccc3)N(CCc3ccc(O)cc3)C(=O)C2=O)N(CCc2ccccc2)C1=O	/	/	7.1	/	/	-1.7
COc1ccc(CN2C(=O)C(CC(=O)NCc3cccc4ccccc34)CC(C(=O)N(C(C)C)C(C)C)=C2C)cc1 (stereo not given)	/	/	-11.3	/	/	-4.1
O=C(O)CCC(=O)NCCn1c(-c2ccccc2)csc1=Nc1ccccc1	3.5	69.5*	1.1	28.6	-20.3	-15.2
CSc1ncccc1C(=O)OCC(=O)c1ccccc1	-0.3	11.8	0.5	17.0	-0.6	11.4
CC1=C(C(=O)O)CC(S(=O)(=O)O)C1(C)C (stereo not given)	/	/	9.3	/	3.9	5.2
COc1ccc2nc(Sc3c([N+](=O)[O-])nc(C)n3Cc3ccccc3)[nH]c2c1	1.1	106.7*	/	53.0	/	/
Cc1ccc(-n2ncc3c(N4CCN(c5ccccc5)CC4)ncnc32)c(C)c1	2.4	-29.0	87.4*	-23.2	12.3	50.2*
C=CCn1c(SC(C)C(N)=O)nc2sc(CC)cc2c1=O (stereo not given)	-6.6	-1.3	-14.6	-0.3	0.5	6.5
Cc1nc(C)c(C(=O)O)s1	-3.5	-11.7	94.6*	-4.3	-2.1	-5.2
CCN(CC)S(=O)(=O)c1ccc(/C=C/C(=O)Nc2ccc(Br)cc2F)cc1	-0.8	-9.2	73.6*	-1.5	32.2	48.2
CN(C(=O)c1cccc(NC(=O)Cc2ccc(NC(=O)C3CCCN(C(=O)CCc4ccccc4)C3)cc2)c1)C1CCCCC1 (stereo not given)	/	/	89.0*	/	19.6	62.5*
CCCC1NC(=O)c2cccnc2-n2c1nc1ccc(Br)cc1c2=O (stereo not given)	/	/	-4.6	/	4.5	6.5
CC1(C)CC(=O)c2c(O)cc(OCc3ccc([N+](=O)[O-])cc3)cc2O1	-3.3	94.6*	-50.7	57.7	-23.6	-10.6
COc1ccc(/C=C/C(=O)OC2CCCN(C)C2)cc1 (stereo not given)	9.5	?	-7.2	12.6	-2.9	-23.6
Cc1ccc(/C=N\NC(=O)c2csnn2)cc1	2.8	36.6	50.4*	17.1	-8.9	8.9
COC(=O)C1=C(C)N(c2cc(C)cc(C)c2)/C(=C/c2ccco2)C1=O	-3.7	4.2	31.4	2.8	0.7	28.1
O=C(c1ccc(Cl)c(Cl)c1)N1CCC(=O)N([C@H](COCc2ccc(Cl)cc2)Cc2ccccc2)CC1	/	/	0.1	/	/	13.2
